Values joined by “and” are separate entries in the source; they are usually repeats but may differ in a detail not shown here. Equal values may be shown once. Results filed as inconclusive are left out. Entries that show only a call come without a potency. Where a structure was tested more than once in an assay, its records may differ in their call. Active and inactive are the calls of the source. Unless noted, the call rests on the fitted dose curve.
What was measured:
[1] = Nuclear factor erythroid 2-related factor 2/antioxidant responsive element (Nrf2/ARE) small molecule agonists: qHTS cell viability counter screen in human keratinocytes (AID 1919968; active means well fitted curve in the direction sought with a large enough effect in the repeat runs; an effect the other way counts as inactive or inconclusive; further: nearly all actives have a fitted effect of over 55% in size)
In short: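 In human HaCaT keratinocytes stably expressing an ARE-driven luciferase, compound exposure lasted 23 h at 37 C under 5% CO2. Viable cells are quantified with a protease-based fluorogenic reagent (CellTiter-Fluor) read 1 h after addition.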

[2] = Nuclear factor erythroid 2-related factor 2/antioxidant responsive element (Nrf2/ARE) small molecule agonists: luciferase reporter gene qHTS assay in human keratinocytes (AID 1919969); further: nearly all actives have a fitted effect of over 35% in size; further: potency means the concentration at half of the fitted maximal effect
[3] = target: Gonadotropin-releasing hormone receptor (Homo sapiens) (UniProt P30968); assay: Human gonadotropin-releasing hormone receptor (GnRHR) small molecule agonists, calcium flux assay in GnRHR-HEK293 cells (AID 1920063); further: nearly all actives have a fitted effect of over 35% in size
Sequence of Gonadotropin-releasing hormone receptor (Homo sapiens) (P30968 whole entry, looked up): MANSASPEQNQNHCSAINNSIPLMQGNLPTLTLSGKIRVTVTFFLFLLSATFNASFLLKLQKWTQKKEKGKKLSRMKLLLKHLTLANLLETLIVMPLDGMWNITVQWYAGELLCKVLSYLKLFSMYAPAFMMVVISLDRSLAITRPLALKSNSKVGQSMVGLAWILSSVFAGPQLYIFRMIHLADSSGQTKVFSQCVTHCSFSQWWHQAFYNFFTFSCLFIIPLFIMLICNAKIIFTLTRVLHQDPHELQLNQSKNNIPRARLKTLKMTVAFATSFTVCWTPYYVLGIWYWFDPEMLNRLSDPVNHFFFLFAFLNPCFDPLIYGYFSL
In short: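 Intracellular calcium rise is the read-out: engineered human GnRHR HEK293 cells, dye-loaded, are exposed to DMSO-dissolved compounds and fluorescence at Ex/Em 480/540 is tracked for 3 min.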

[4] = target: KiSS-1 receptor (Homo sapiens) (UniProt Q969F8); assay: Human kisspeptin (KISS1R) small molecule agonists, calcium flux assay in KISS1R-HEK293 cells (AID 1920064; active means well fitted curve in the direction sought with a large enough effect in the repeat runs; an effect the other way counts as inactive or inconclusive)
Sequence of KiSS-1 receptor (Homo sapiens) (Q969F8 whole entry, looked up): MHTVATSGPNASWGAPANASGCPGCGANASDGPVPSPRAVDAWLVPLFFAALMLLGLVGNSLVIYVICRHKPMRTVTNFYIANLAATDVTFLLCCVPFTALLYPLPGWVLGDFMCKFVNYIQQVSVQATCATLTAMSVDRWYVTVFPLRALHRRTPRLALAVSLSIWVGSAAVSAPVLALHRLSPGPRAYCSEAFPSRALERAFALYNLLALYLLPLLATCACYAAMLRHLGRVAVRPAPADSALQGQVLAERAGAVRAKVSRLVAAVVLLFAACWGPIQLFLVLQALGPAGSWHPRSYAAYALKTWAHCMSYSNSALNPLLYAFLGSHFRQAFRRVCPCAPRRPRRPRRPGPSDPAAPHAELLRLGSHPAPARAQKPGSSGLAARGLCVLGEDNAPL
In short: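 Concentration-response testing used 15 concentrations in triplicate on human KISS1R-expressing HEK293 cells. Calcium-dependent fluorescence (Ex/Em 480/540) was followed kinetically for 3 min after compound transfer.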

[5] = G protein-coupled receptor (GPCR) small molecule agonists, calcium flux assay: HEK293 wild type cell line counter screen (AID 1920065)
In short: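 Fluorescence intensity signals activation. After overnight (18 h) culture and a 1 h calcium dye load at 37 C, compounds are added by pin tool and the plate read at 480/540 nm for 3 min in 1 s steps.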

[6] = p53 small molecule agonists, cell-based qHTS assay with human liver microsomes (AID 1963577);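 further: p53 response element beta-lactamase reporter cells with liver microsomes plus NADPH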
In short: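 With metabolic activation: human liver microsomes (0.5 mg/mL final) plus NADPH (0.5 mg/mL final) added alongside compounds to p53RE-bla cells; 16 h 37 C exposure; beta-lactamase read by LiveBLAzer fluorescence.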

[7] = p53 small molecule agonists, cell-based qHTS assay with rat liver microsomes (AID 1963578)
In short: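 Metabolic activation by rat liver microsomes and NADPH, each 0.5 mg/mL final, added right after compounds to p53RE-bla reporter cells (4,000/well, plated 5 h earlier). 16 h at 37 C, then LiveBLAzer substrate for 2 h at room temperature in the dark; fluorescence read-out.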

[8] = p53 small molecule agonists, cell-based qHTS assay with human liver microsomes: qHTS cell viability counter screen (AID 1963579); further: nearly all actives have a fitted effect of over 45% in size
In short: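 Metabolic activation used human liver microsomes and NADPH, both 0.5 mg/mL final, over 16 hours at 37 C on p53RE-bla cells (4,000/well). Cytotoxicity measured by CellTiter-Glo luminescence, 30 min at room temperature.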

[9] = p53 small molecule agonists, cell-based qHTS assay with rat liver microsomes: qHTS cell viability counter screen (AID 1963580); further: nearly all actives have a fitted effect of over 45% in size
In short: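 After the beta-lactamase ratio was read, CellTiter-Glo was added to the same wells and luminescence measured at 30 min; cells had been treated 16 h at 37 C with compounds, rat liver microsomes and NADPH (0.5 mg/mL final each).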

[10] = p53 small molecule agonists, cell-based qHTS assay: qHTS cell viability counter screen (AID 1963581); further: nearly all actives have a fitted effect of over 45% in size; further: potency means the concentration at half of the fitted maximal effect
In short: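 Luminescence from CellTiter-Glo, reflecting ATP content, serves as the cytotoxicity measure; it is taken after the 2 h reporter substrate step in HCT-116 p53RE-bla cells dosed for 16 h at 37 C.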

[11] = p53 small molecule agonists, cell-based qHTS assay (AID 1963582; active means well fitted activation curve with a large enough effect in the signal ratio in the repeat runs, not every such curve was filed as active; the % refers to the signal ratio)
In short: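 After plating, p53RE-bla cells sat 5 h in the incubator; compounds or DMSO vehicle were pinned in; a 16 h incubation at 37 C followed; FRET substrate was added and, 2 h later at RT, fluorescence was measured.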

[12] = target: 5-hydroxytryptamine receptor 2A (Homo sapiens) (UniProt P28223); assay: 5-hydroxytryptamine receptor 2A (HTR2A) small molecule antagonists, cell-based qHTS assay (AID 1963586); further: nearly all actives have a fitted effect of over 45% in size; further: potency means the concentration at half of the fitted maximal effect
Sequence of 5-hydroxytryptamine receptor 2A (Homo sapiens) (P28223 whole entry, looked up): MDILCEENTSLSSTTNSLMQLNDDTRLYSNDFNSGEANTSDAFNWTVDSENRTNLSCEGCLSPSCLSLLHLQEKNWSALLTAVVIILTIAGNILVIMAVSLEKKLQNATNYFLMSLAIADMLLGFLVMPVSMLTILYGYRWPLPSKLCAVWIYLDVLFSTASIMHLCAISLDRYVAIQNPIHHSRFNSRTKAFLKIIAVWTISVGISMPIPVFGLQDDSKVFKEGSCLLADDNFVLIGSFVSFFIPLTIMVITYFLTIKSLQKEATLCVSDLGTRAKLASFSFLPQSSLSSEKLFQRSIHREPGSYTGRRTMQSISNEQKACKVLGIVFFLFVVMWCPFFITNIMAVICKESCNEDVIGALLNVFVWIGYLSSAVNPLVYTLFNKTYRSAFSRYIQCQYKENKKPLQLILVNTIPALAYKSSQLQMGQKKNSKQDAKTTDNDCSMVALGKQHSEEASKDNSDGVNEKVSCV
In short: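 CHO cells stably expressing human HTR2A were plated for 18 h at 37 C, then loaded with calcium dye for 1 h. Compounds were preincubated 5 min at room temperature before DOI (4 nM solution) was added. Kinetic fluorescence was read for 3 min.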

[13] = target: 5-hydroxytryptamine receptor 2A (Homo sapiens) (UniProt P28223); assay: 5-hydroxytryptamine receptor 2A (HTR2A) small molecule agonists, cell-based qHTS assay (AID 1963587); further: nearly all actives have a fitted effect of over 30% in size; further: potency means the concentration at half of the fitted maximal effect
In short: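 CHO cells stably expressing human HTR2A, plated 18 h, loaded with calcium dye 1 h at 37 C. Agonist mode: compounds added and intracellular calcium fluorescence recorded kinetically for 2 min at 1 sec intervals.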

[14] = target: Muscarinic acetylcholine receptor M1 (Homo sapiens) (UniProt P11229); assay: Cholinergic receptor muscarinic 1 (CHRM1) small molecule antagonists, cell-based qHTS assay (AID 1963588); further: nearly all actives have a fitted effect of over 40% in size; further: potency means the concentration at half of the fitted maximal effect
Sequence of Muscarinic acetylcholine receptor M1 (Homo sapiens) (P11229 whole entry, looked up): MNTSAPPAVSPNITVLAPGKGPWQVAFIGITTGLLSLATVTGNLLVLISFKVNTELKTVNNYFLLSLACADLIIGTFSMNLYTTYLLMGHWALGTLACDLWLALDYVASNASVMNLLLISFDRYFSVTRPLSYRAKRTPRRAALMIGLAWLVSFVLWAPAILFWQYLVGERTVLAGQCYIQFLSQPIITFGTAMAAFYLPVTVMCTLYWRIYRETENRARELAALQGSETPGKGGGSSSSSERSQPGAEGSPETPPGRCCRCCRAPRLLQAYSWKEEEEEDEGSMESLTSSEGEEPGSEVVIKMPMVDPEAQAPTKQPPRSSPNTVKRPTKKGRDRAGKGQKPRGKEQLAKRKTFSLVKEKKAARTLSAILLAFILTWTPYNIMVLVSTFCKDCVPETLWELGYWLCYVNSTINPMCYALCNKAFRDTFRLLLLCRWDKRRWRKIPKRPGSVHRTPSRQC
In short: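 Compounds were tested at 15 concentrations in three independent runs. Dye-loaded CHRM1-CHO cells were exposed 5 min at room temperature before stimulation by acetylcholine added at 50nM. Intracellular calcium was read kinetically on FDSS for 3 min.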

[15] = target: Muscarinic acetylcholine receptor M1 (Homo sapiens) (UniProt P11229); assay: Cholinergic receptor muscarinic 1 (CHRM1) small molecule agonists, cell-based qHTS assay (AID 1963589); further: nearly all actives have a fitted effect of over 35% in size
In short: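 Fluorescent calcium dye reports M1 activation in stably transfected CHO cells. Compounds, 15 concentrations, added after 1 h dye loading at 37 C; kinetic reading at 1 sec intervals.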

[16] = cAMP Responsive Elements (CRE) small molecule agonists, cell-based qHTS assay (AID 1963590)
In short: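 Compound exposure lasted 3 h at 37 C/5% CO2 in CRE-bla HEK 293T cells grown in assay medium with 10% dialyzed FBS and 25 mM HEPES. Reporter signal came from LiveBLAzer B/G FRET substrate, 2 h, room temperature.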

[17] = cAMP Responsive Elements (CRE) small molecule antagonists, cell-based qHTS assay (AID 1963591; active means well fitted inhibition curve with a large enough effect in the signal ratio in the repeat runs, not every such curve was filed as active; the % refers to the signal ratio)
In short: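 Stimulation used NKH477 at a final 0.25 uM for 3 h in compound-treated CRE-bla HEK293T cells, seeded 18 h beforehand. Reporter activity was measured with LiveBLAzer B/G FRET substrate after 2 h at room temperature.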

[18] = target: Beta-2 adrenergic receptor (Homo sapiens) (UniProt P07550); assay: Adrenergic beta2 receptor (ADRB2) small molecule antagonists, cell-based qHTS assay (AID 1963592); further: series mostly up to about 92 µM; nearly all actives have a fitted effect of over 50% in size
Sequence of Beta-2 adrenergic receptor (Homo sapiens) (P07550 whole entry, looked up): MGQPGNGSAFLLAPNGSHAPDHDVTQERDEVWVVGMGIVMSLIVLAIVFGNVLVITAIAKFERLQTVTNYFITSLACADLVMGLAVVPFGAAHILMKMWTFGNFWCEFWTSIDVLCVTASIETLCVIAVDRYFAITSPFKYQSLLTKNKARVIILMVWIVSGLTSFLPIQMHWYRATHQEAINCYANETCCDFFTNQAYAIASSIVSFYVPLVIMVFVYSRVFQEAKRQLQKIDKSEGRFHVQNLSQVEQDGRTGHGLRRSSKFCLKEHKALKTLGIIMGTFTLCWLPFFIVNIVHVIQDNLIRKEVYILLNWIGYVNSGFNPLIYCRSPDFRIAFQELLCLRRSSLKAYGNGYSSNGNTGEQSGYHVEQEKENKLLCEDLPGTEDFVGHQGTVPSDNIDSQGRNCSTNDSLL
In short: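 Assay format: CHO-ADRB2 cells, 18-20hr seeding at 37C/5% CO2, then compound plus 1nM isoproterenol agonist mix for 0.5hr RT. Homogeneous time-resolved fluorescence cAMP detection after 1hr, expressed as 665/615 nm ratio.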

[19] = target: D(2) dopamine receptor (Homo sapiens) (UniProt P14416); assay: Dopamine D2 receptor (DRD2) small molecule agonists, cell-based qHTS assay (AID 1963594); further: nearly all actives have a fitted effect of over 35% in size
Sequence of D(2) dopamine receptor (Homo sapiens) (P14416 whole entry, looked up): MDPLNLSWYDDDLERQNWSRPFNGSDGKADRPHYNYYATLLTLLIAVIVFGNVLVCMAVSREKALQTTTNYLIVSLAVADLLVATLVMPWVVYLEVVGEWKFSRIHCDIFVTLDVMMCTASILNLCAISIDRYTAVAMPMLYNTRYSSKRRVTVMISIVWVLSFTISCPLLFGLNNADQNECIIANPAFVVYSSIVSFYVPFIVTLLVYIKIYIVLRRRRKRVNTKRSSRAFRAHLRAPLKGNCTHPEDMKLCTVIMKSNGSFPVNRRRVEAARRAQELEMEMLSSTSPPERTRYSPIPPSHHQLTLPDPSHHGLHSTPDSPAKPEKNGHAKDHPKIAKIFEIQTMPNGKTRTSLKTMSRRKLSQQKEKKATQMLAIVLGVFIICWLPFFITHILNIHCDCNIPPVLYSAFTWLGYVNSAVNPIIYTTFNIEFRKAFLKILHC
In short: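 HEK293 cells stably expressing human DRD2, pre-treated with PDE inhibitor Ro20-1724 (0.1 mM final) and compound 10 min at room temperature, then stimulated with NKH477 (200nM […]) for 30 min. cAMP read by HTRF (665/620 nm).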

[20] = target: D(2) dopamine receptor (Homo sapiens) (UniProt P14416); assay: Dopamine D2 receptor (DRD2) small molecule antagonists, cell-based qHTS assay (AID 1963595; active means well fitted inhibition curve with a large enough effect in the signal ratio in the repeat runs, with a control signal flat; the % refers to the signal ratio)
In short: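 Antagonist mode in DRD2-HEK293 cells: after compound addition with 0.1 mM Ro20-1724, cells received quinpirole (12 nM) and NKH477 (200 nM) for 30 min at room temperature; HTRF cAMP read after 1 h detection.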

In the case of `O=S(=O)(O)c1ccc2ccccc2c1`, the Potency [1] is reported as “inactive”, the Potency [2] is reported as “inactive” and the Potency [3] is reported as “inactive”. For the same molecule, the Potency [4] was “inactive”, the Potency [5] was “inactive” and the Potency [6] was “inactive”. The Potency [7] was “inactive”, the Potency [8] was “inactive” and the Potency [9] was “inactive”. For the same molecule, the Potency [10] was “inactive”, the Potency [11] was “inactive” and the Potency [12] was “inactive”. For the same molecule, the Potency [13] was “inactive”, the Potency [14] was “inactive” and the Potency [15] was “inactive”. For the same molecule, the Potency [16] was “inactive”, the Potency [17] was “inactive” and the Potency [18] was “inactive”. The Potency [19] was “inactive” and the Potency [20] was “inactive”.
With `CCCCOC(=O)COc1ccc(Cl)cc1Cl` the Potency [1] was “inactive”, the Potency [2] was 69.4 µM (active) and inactive and the Potency [3] was “inactive”. For the same molecule, the Potency [4] was “inactive”, the Potency [5] was “inactive” and the Potency [6] was “inactive”. The Potency [7] was “inactive”, the Potency [8] was “inactive” and the Potency [9] was “inactive”. For the same molecule, the Potency [10] was “inactive”, the Potency [11] was “inactive” and the Potency [12] was “inactive”. For the same molecule, the Potency [13] was “inactive”, the Potency [14] was “inactive” and the Potency [15] was “inactive”. For the same molecule, the Potency [16] was “inactive”, the Potency [17] was “inactive” and the Potency [18] was “inactive”. For the same molecule, the Potency [19] was “inactive” and the Potency [20] was “inactive”.
In the case of `C=C(C)C(N)=O`, the Potency [1] is reported as “inactive”, the Potency [2] is reported as “inactive” and the Potency [3] is reported as “inactive”. For the same molecule, the Potency [4] was “inactive”, the Potency [5] was “inactive” and the Potency [6] was “inactive”. For the same molecule, the Potency [7] was “inactive”, the Potency [8] was “inactive” and the Potency [9] was “inactive”. The Potency [10] was “inactive”, the Potency [11] was “inactive” and the Potency [12] was “inactive”. The Potency [13] was “inactive”, the Potency [14] was 847 nM (active) and inactive and the Potency [15] was “inactive”. For the same molecule, the Potency [16] was “inactive”, the Potency [17] was “inactive” and the Potency [18] was “inactive”. For the same molecule, the Potency [19] was “inactive” and the Potency [20] was “inactive”.
For `Nc1ccc(Nc2ccccc2)cc1`, the Potency [1] was “inactive”, the Potency [2] was 53.9 µM (active) and inactive and 30.6 µM (active) and the Potency [3] was “inactive”. For the same molecule, the Potency [4] was “inactive”, the Potency [5] was “inactive” and the Potency [6] was “inactive”. For the same molecule, the Potency [7] was “inactive”, the Potency [8] was “inactive” and the Potency [9] was “inactive”. For the same molecule, the Potency [10] was “inactive”, the Potency [11] was “inactive” and the Potency [12] was “inactive and 3.75 µM (active)”. The Potency [13] was 7.68 µM (active) and 24.6 µM (active) and 3.89 µM (active), the Potency [14] was “inactive” and the Potency [15] was “inactive”. The Potency [16] was “inactive” and the Potency [17] was “inactive”.
For `CCc1ccccc1CC`, the Potency [1] was “inactive”, the Potency [2] was “inactive” and the Potency [3] was “inactive”. For the same molecule, the Potency [4] was “inactive”, the Potency [5] was “inactive” and the Potency [6] was “inactive”. For the same molecule, the Potency [7] was “inactive”, the Potency [8] was “inactive” and the Potency [9] was “inactive”. The Potency [10] was “inactive”, the Potency [11] was “inactive” and the Potency [12] was “inactive”. For the same molecule, the Potency [13] was “inactive”, the Potency [14] was “inactive” and the Potency [15] was “inactive”. For the same molecule, the Potency [16] was “inactive”, the activity change, negative = inhibition [17] was 3.92% [at 18.9 µM] (inactive) and the activity change, negative = inhibition [18] was -5.37% [at 19 µM] (inactive). The Potency [19] was “inactive” and the Potency [20] was “inactive”.
With `CCN1CCCC1=O` the Potency [1] was “inactive”, the Potency [2] was “inactive” and the Potency [3] was “inactive”. The Potency [4] was “inactive”, the Potency [5] was “inactive” and the Potency [6] was “inactive”. The Potency [7] was “inactive”, the Potency [8] was “inactive” and the Potency [9] was “inactive”. For the same molecule, the Potency [10] was “inactive”, the Potency [11] was “inactive” and the Potency [12] was “inactive”. For the same molecule, the Potency [13] was “inactive”, the Potency [14] was “inactive” and the Potency [15] was “inactive”. The Potency [16] was “inactive”, the Potency [17] was “inactive” and the Potency [18] was “inactive”. For the same molecule, the Potency [19] was “inactive” and the Potency [20] was “inactive”.
In the case of `CCc1cccc(CC)c1N`, the Potency [1] is reported as “inactive”, the Potency [2] is reported as “inactive” and the Potency [3] is reported as “inactive”. For the same molecule, the Potency [4] was “inactive”, the Potency [5] was “inactive” and the Potency [6] was “inactive”. For the same molecule, the Potency [7] was “inactive”, the Potency [8] was “inactive” and the Potency [9] was “inactive”. The Potency [10] was “inactive”, the Potency [11] was “inactive” and the Potency [12] was “inactive”. For the same molecule, the Potency [13] was “inactive”, the Potency [14] was “inactive” and the Potency [15] was “inactive”. The Potency [16] was “inactive”, the Potency [17] was “inactive” and the Potency [18] was “inactive”. The Potency [19] was “inactive” and the Potency [20] was “inactive”.
With `Clc1cc(Cl)c(Cl)cc1Cl` the Potency [1] was “inactive”, the Potency [2] was “inactive” and the Potency [3] was “inactive”. For the same molecule, the Potency [4] was “inactive”, the Potency [5] was “inactive” and the Potency [6] was “inactive”. For the same molecule, the Potency [7] was “inactive”, the Potency [8] was “inactive” and the Potency [9] was “inactive”. The Potency [10] was “inactive and 16.2 µM (active)”, the Potency [11] was “inactive” and the Potency [12] was “inactive”. For the same molecule, the Potency [13] was “inactive”, the Potency [14] was “inactive” and the Potency [15] was “inactive”. For the same molecule, the Potency [16] was “inactive”, the Potency [17] was “inactive” and the Potency [18] was “inactive”. The Potency [19] was “inactive” and the Potency [20] was “inactive”.
